Avidin fluor: green autofluorescence of compounds with avidin beads – biophysical, 488/530 nm, flow cytometry, artefact control, profiling panel; compound fluorescence 488/530 nm; hits give high values; fluorescence (KMESF) at 10 µM; 220,000 tested, 0.38% active; AID 1775, 2009; in the data active = fluorescence above about 47
RGS4-Gao reg: modulators of RGS4 binding to Galphao, primary screen, biochemical, multiplexed bead flow cytometry; Guanine nucleotide-binding protein G(o) subunit alpha (Homo sapiens), P09471; actives lie on both sides; binding response (% of control), % at 10 µM; 220,000 tested, 0.33% active; in the data active = binding response below about 49% or above about 150%; inactive = in between;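 also: fluorescent Galphao activated with aluminum fluoride binding bead-coupled RGS4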
Target sequence (P09471 whole entry, looked up): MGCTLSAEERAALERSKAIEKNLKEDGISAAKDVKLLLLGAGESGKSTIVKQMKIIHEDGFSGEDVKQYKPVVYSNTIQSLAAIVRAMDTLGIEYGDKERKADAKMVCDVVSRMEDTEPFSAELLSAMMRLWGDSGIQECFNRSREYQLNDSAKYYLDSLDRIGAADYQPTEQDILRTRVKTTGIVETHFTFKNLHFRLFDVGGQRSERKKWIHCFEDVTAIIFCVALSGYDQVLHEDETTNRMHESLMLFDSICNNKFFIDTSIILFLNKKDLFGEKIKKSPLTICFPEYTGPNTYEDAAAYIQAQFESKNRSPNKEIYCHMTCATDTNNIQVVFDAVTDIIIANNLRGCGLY
RGS7-Gao: RGS7-Galphao binding modulators, primary screen, biochemical, multiplexed bead flow cytometry. Guanine nucleotide-binding protein G(o) subunit alpha (Homo sapiens), P09471. actives lie on both sides. binding response (% of control), % at 10 µM. 220,000 tested, 0.35% active; in the data active = binding response below about 49% or above about 150%; inconclusive = no clear call, values can overlap the other calls; inactive = in between;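 also: fluorescent Galphao held in activated GDP-AlF4 state binding bead-coupled RGS7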
RGS16-Gao: modulators of RGS16 binding to Galphao, primary screen, biochemical, human proteins, multiplexed bead flow cytometry; Regulator of G-protein signaling 16 (Homo sapiens) + Guanine nucleotide-binding protein …; bead-based flow cytometry RGS16-Galphao binding, fluorescence; actives lie on both sides; binding response (% of control), % at 10 µM; 220,000 tested, 0.38% active;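 also: Galphao activated by GDP with aluminum fluoride before binding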
RGS8-Gao: RGS8-Galphao binding modulators, primary screen, biochemical, multiplexed bead flow cytometry. 220,000 tested, 0.34% active. response (percent of control binding), % at 10 µM. actives lie on both sides. AID 1423, 2008; in the data active = response below about 60% or above about 140%; inactive = in between;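 also: Galphao activated as the GDP aluminium fluoride complex binding bead-coupled RGS8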
GSH fluor: compound fluorescence on glutathione beads, profiling panel, artefact control, biophysical, 488/530 nm, flow cytometry; GSH beads flow cytometry, compound fluorescence 488/530 nm; hits give high values; AID 1776, 2009; fluorescence (KMESF) at 10 µM; 190,000 tested, 0.25% active; in the data active = fluorescence above about 89;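 also: glutathione beads carrying GST-tagged Bcl family fusion proteins plus one bare bead set; values are compound well signal with DMSO vehicle wells as background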
RGS4-Gao HTS: modulators of RGS–Galpha-o binding, primary screen, biochemical, multiplexed beads, flow cytometry, RGS4/7/8/16/19 | shares compounds with RGS16-Gao | multiplexed bead flow cytometry | RGS4–Galpha-o binding response, % at 10 µM | 1,600 tested, 99% active | AID 1504, 2009;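 also: fluorescently labeled Galpha-o bound to GDP with aluminium fluoride binding biotinylated RGS beads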
Avidin counter: disruption of biotin probe capture by avidin, counter-screen for RGS protein interaction modulators, biochemical, flow cytometry, bead-based | shares compounds with RGS16-Gao | streptavidin beads, fluorescein-biotin binding | inhibition, % at 10 µM | 1,700 tested, under 10 active | AID 1783, 2009;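 active = inhibition above 50%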;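 also: median green fluorescence of gated singlet beads compared with DMSO control wells; 0% = DMSO wells and 100% = complete loss of bead fluorescence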
RGS8-Gao single: RGS8-Galphao binding modulators, confirmation, biochemical, multiplexed bead flow cytometry, single concentration | shares compounds with RGS16-Gao | bead-based flow cytometry RGS8-Galphao binding, fluorescence; actives lie on both sides | binding response (% of control), % at 10 µM | 1,700 tested, 3% active; in the data active = binding response below about 72% or above about 130%; inactive = in between;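 also: Galphao activated as GDP AlF4 complex before binding bead RGS8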
RGS7-Gao confirm: RGS7-Galphao binding modulators, confirmation, biochemical, multiplexed bead flow cytometry, single concentration. bead-based flow cytometry RGS7-Galphao binding; actives lie on both sides. AID 1837, 2009. shares compounds with RGS16-Gao. response (percent of control binding), % at 10 µM. 1,700 tested, 7.8% active; in the data active = response below about 75% or above about 130%; inactive = in between;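 also: fluorescent Galphao activated with GDP and aluminum fluoride binding bead-coupled RGS7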
RGS16-Gao single: modulators of RGS16-Galphao protein binding, confirmation, biochemical, single concentration, multiplexed bead flow cytometry. bead-based flow cytometry; actives lie on both sides. response (% of control binding), % at 10 µM. shares compounds with RGS16-Gao. 1,700 tested, 4% active; in the data active = response below about 74% or above about 130%; inactive = in between;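 also: Galphao activated as the GDP aluminium fluoride complex binding bead-coupled RGS16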
RGS4-Gao single: modulators of RGS4-Galphao protein binding, confirmation, biochemical, single concentration, multiplexed bead flow cytometry | shares compounds with RGS16-Gao | actives lie on both sides | binding response (% of control), % at 10 µM | 1,700 tested, 4% active; in the data active = binding response below about 74% or above about 130%; inactive = in between
RGS19-Gao single: regulators of RGS19-Galphao binding, confirmation, biochemical, single point, multiplexed bead flow cytometry. bead-based flow cytometry RGS19-Galphao binding; actives lie on both sides. 1,700 tested, 5% active. shares compounds with RGS16-Gao. AID 1841, 2009. response (percent of control binding), % at 10 µM; in the data active = response below about 50% or above about 160%; inactive = in between;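 also: 100% = no compound control and 0% = blank background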
Target sequence (P09471 whole entry, looked up): as above
Target sequence (P49795 whole entry, looked up): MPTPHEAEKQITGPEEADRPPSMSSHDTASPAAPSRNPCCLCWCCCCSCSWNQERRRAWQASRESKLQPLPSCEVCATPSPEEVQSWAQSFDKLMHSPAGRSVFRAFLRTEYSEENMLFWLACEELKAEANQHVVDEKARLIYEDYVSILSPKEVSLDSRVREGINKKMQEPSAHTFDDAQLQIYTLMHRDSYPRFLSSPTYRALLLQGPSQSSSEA
Numbers without * were called inactive; i = inactive; u = inconclusive; x = no result given; [ ] = another dose, or the depositor's remark. Most compounds without a hit are left out; they make up all but 1.2% or so of the library. Unless noted, no rule for the calls is given here.

SMILES	Avidin fluor	RGS4-Gao reg	RGS7-Gao	RGS16-Gao	RGS8-Gao	GSH fluor	Avidin counter	RGS8-Gao single	RGS7-Gao confirm	RGS16-Gao single	RGS4-Gao single	RGS19-Gao single	others
CC(C)(C)NC(=O)c1cccc2c1OC(C)(C)C2	1	87.3	89.2	20.2*	65.6	12	-0.5	97.8	93.5	100.2	98.2	79.7	RGS4-Gao HTS=87.3*
Cc1onc(-c2ccccc2)c1C(=O)N/N=C/C=C/c1ccccc1	6	101.1	u	104.4	101.3	x	x	x	x	x	x	x
COc1cccc(NC(=O)c2ccccc2-c2nc(-c3ccc(F)cc3)no2)c1	x	x	x	x	x	33	-0.3	100.4	97.3	102.6	102.5	98.4
O=C(NCc1ccccc1)C1CCC1	6	95.9	95.6	13.9*	86.1	12	0.4	97.9	94.6	97.0	98.4	97.4	RGS4-Gao HTS=95.9*
COc1ccc(-n2cc(CNCC3CC(=O)N(C4CC4)C3)c(-c3ccccc3Cl)n2)cc1 (stereo unspecified)	12	101.8	98.2	105.6	107.2	13	x	x	x	x	x	x
O=C1N/C(=N\c2ccccn2)SC1Cc1ccccc1Cl (stereo unspecified)	5	86.6	u	85.5	91.2	x	x	x	x	x	x	x
Cc1ccc2cc(CCNS(=O)(=O)c3ccc(F)cc3)c(=O)[nH]c2c1C	4	54.9	45.8*	50.5	59.7*	19	0.4	99.0	93.2	97.0	97.3	102.1	RGS4-Gao HTS=54.9*
O=C(CS(=O)(=O)c1ccccc1)Nc1ccc(S(=O)(=O)Nc2ncccn2)cc1	13	34.8*	35.0*	26.3	32.1*	9	0.1	97.3	90.8	95.7	94.3	89.9
O=C(CSc1ncnc2c1oc1ccccc12)Nc1nccs1	9	146.4	155.4*[activator]	153.7	132.4	16	-0.8	111.8	106.8	106.5	101.6	93.8	RGS4-Gao HTS=146.4*
COc1ccc(Oc2c(O)c3ccccc3n(C)c2=O)cc1	-2	9.1*	16.8*	-92.1	9.0*	11	-3.0	98.7	97.3	97.4	97.2	100.6
COc1cc2c(cc1NC(=S)NC(=O)/C=C/c1ccco1)oc1ccccc12	7	102.6	98.8	21.1*	89.0	4	0.1	102.8	102.5	100.1	102.5	76.7	RGS4-Gao HTS=102.6*
Cc1ccc(C(=O)C(OC(=O)CCC(=O)Nc2cccc(C)c2)c2ccccc2)cc1 (stereo unspecified)	34	96.4	98.4	99.3	98.5	20	x	x	x	x	x	x
O=[N+]([O-])/C(C(Cl)=C(Cl)Cl)=C(\Sc1ccccc1)N1CCCCC1	12	103.1	108.2	105.5	103.8	14	x	x	x	x	x	x
Cc1ccc(C(=O)NCC(=O)NCCc2ccc(S(N)(=O)=O)cc2)s1	6	99.0	u	99.5	101.4	x	x	x	x	x	x	x
Cn1c(=O)n(C)c2cc(S(=O)(=O)NCc3ccco3)ccc21	176*	117.2	204.0*[activator]	113.9	101.2	23	2.2	104.0	101.6	103.2	101.8	110.1	RGS4-Gao HTS=117.2*
CSC1=N/C(=C/c2cccnc2)C(=O)N1Cc1ccccc1	-2	-9.4*	u	-5.1*	11.5*	x	0.4	97.1	94.6	98.2	99.6	59.7
COc1ccccc1NS(=O)(=O)c1cc(Cl)ccc1OC	37	124.9	129.3	217.9	143.9*[activator]	17	0.0	104.2	103.1	107.1	104.0	98.4	RGS4-Gao HTS=124.9*
CCCN1CNC(=S)N(c2ccccc2OC)C1	9	100.4	104.4	46.9	97.5	16	x	x	x	x	x	x
COc1cc(-c2cc(C(=O)NN3CCN(C)CC3)c3ccccc3n2)cc(OC)c1OC	14	110.5	108.8	281.8*[activator]	133.2	5	0.4	101.4	103.8	102.2	102.1	103.3	RGS4-Gao HTS=110.5*
O=C(COC(=O)c1ccc(S(=O)(=O)NCc2ccco2)cc1)c1ccccc1	6	99.6	102.1	106.4	102.3	11	x	x	x	x	x	x
N/C(=N\OC(=O)c1ccc(Cl)cc1)c1ccc(Cl)cc1	8	102.6	102.8	105.1	103.4	77	x	x	x	x	x	x
Cc1cccc2[nH]c3c(N4CC=C(c5ccc(F)cc5)CC4)ncnc3c12	10	105.6	u	100.3	98.5	x	x	x	x	x	x	x
COc1ccccc1CNC(=O)c1ccc2c(=O)n(CCCN3CCCC3=O)c(=S)[nH]c2c1	8	97.2	100.9	97.0	98.1	19	x	x	x	x	x	x
COc1ccc(N(CC(=O)Nc2ccccc2C(=O)NCc2ccco2)S(C)(=O)=O)cc1	8	94.8	99.9	87.2	93.8	6	x	x	x	x	x	x
Cc1ccccc1N=C(NOCc1ccc(Cl)cc1Cl)c1nonc1N	x	x	x	x	x	37	2.2	96.2	95.0	93.9	96.3	103.1
CS(=O)(=O)N1CCN(C(=O)c2cccnc2)CC1	7	87.5	96.7	83.3	96.0	67	x	x	x	x	x	x
Cn1cccc1/C=C1\SC(=O)N(CC(=O)Nc2ccc(Cl)cc2)C1=O	x	101.9	100.0	97.8	98.0	14	x	x	x	x	x	x

From PubChem
